Here are results for 85 molecules from PubChem BioAssay AID463173 (ICCB-Longwood Screening Facility, Harvard Medical School, 2010).

Out of some 52,000 compounds screened, about 4,300 (8.3%) were called active. Cut-off read from the data, not from the text of the source: active = survival mostly below about 52% (no sharp cut-off); inactive = mostly above about 56%. The sample as a whole holds a higher share of actives than the screen did.

The subject of this assay is DeltatarO mutant. The assay is described as follows: growth inhibition of S. aureus wild type versus tarO mutant, primary screen, teichoic acid synthesis inhibitors, RN4220, OD600 (AID 463173). As to conditions: OD600, 18 h, active compounds read low, screened at 18.75 µg/mL (by protocol).
Turning to `O=C(O)c1cccc(N=C2NC(=O)C(CO)(CO)S2)c1`, the survival was 89% (inactive).

Consider `COc1ccc(NC(=O)Cn2cc(C(=O)c3ccc(C)c(C)c3)c(=O)c3cc(OC)ccc32)cc1`, for which the survival is 72% (inactive). The value for `CCOC(=O)c1ccn(-c2nc(-c3cccc(OC)c3)cc(C(F)(F)F)n2)n1` was 18% (active).

As for `Cc1ccc(-c2ccc(=O)n(CC(=O)NC(C)c3ccccc3)n2)cc1` (stereo not given), the survival was 69% (inactive). Turning to `O=C(CSc1nnc(Cc2ccccc2)n1Cc1ccccc1)NCc1ccco1`, the survival is 63% (inactive).

For the molecule `COC(=O)c1ccc(NC(=O)CSc2nc3ccc(OC)cc3[nH]2)cc1`, the survival is 184% (inactive). With `COc1cccc(NS(=O)(=O)c2ccc3[nH]cc(C(=O)NC(C)c4ccccc4)c(=O)c3c2)c1` (stereo not given), the survival was 37% (active). Consider `Cc1cccc(NC(=O)Nc2ccc(Br)cc2)n1`, for which the survival is 126% (inactive). The value for `O=C(CSc1nnc(COc2ccc(F)cc2)o1)N1c2ccccc2CCc2ccccc21` was 65% (inactive). The same measure for `O=C(COc1ccccc1-c1nc(-c2ccccc2)no1)Nc1ccc([N+](=O)[O-])cc1`: 44% (active). The same measure for `CCOC(=O)c1c(NC(=O)c2cc(-c3ccc(OC)cc3)on2)sc(C)c1C`: 45% (active); for `Cc1ccccc1C(=O)NCc1nc(-c2ccc(Cl)cc2)no1`: 47% (active); for `CCOC(=O)c1c(C)oc2nc(C)nc(NCC3CCN(Cc4ccc(F)cc4)CC3)c12`: 102% (inactive). Consider `CCOC(=O)c1c(-c2ccccc2)oc2ccc(OCc3ccccc3Br)cc12`, for which the survival is 38% (active). Turning to `Cc1ccc(C)c(NC(=O)Cn2ncc3c(C)n(Cc4ccc(F)cc4)c(C)c3c2=O)c1`, the survival was 71% (inactive). Take `COc1cc(C2C(C(=O)Nc3ccccc3C)=C(C)Nc3nc(SCc4cc(C)ccc4C)nn32)ccc1O` (stereo not given): the survival was 105% (inactive).

For the molecule `CCC(=O)Nc1cccc(NC(=O)c2cccs2)c1`, the survival was 72% (inactive). The value for `COc1ccc(CCNc2nc3c(c(=O)n(C)c(=O)n3C)n2Cc2ccc(F)cc2)cc1OC` was 90% (inactive); that for `COc1ccc(CNC(=O)CN2C(=O)CSc3ccc(S(=O)(=O)N4CCOCC4)cc32)c(OC)c1` was 91% (inactive); that for `CCOc1ccc2[nH]c(=O)c(CN(CC3CCCO3)C(=O)N(CC)CC)cc2c1` (stereo not given) was 98% (inactive). The same measure for `CC1CCc2onc(C(=O)N3CCN(c4ccccc4)CC3)c2C1` (stereo not given): 117% (inactive).

In the case of `CC(=O)N1CCc2c(sc3c2c(=O)n(-c2cccc(Cl)c2C)c(=O)n3Cc2ccccc2C)C1`, the survival is 61% (inactive). The value for `Cc1nn2c(=O)cc(COC(=O)COc3ccccc3C)nc2s1` was 101% (inactive). The value for `Cn1nnc2c(N3CCN(c4ccccc4F)CC3)ncnc21` was 83% (inactive). The value for `CS(=O)(=O)N1CCN(S(=O)(=O)c2ccccc2)CC1` was 104% (inactive). On to `O=C(NCCCc1nc2ccccc2n1Cc1cccc(Cl)c1)c1ccco1`, for which the survival was 46% (active). For `CCOc1ccccc1NC(=O)CC(c1ccc(F)cc1)N1Cc2ccccc2C1=O` (stereo not given), the survival is 99% (inactive). Consider `CCNC(=O)Cc1ccc(NC(=O)N2CCCCc3ccccc32)cc1`, for which the survival was 74% (inactive). For the molecule `O=C1CCCc2cc(S(=O)(=O)N3CCCC(C(=O)Nc4ccc(F)c(Cl)c4)C3)ccc2N1` (stereo not given), the survival is 70% (inactive). As to `COc1cc(Br)c(/C=C(\C#N)c2nc3ccccc3[nH]2)cc1OC`, the survival was 110% (inactive).

Consider `CCC(=O)N1CCc2cc(Br)cc(S(=O)(=O)N3CCCC(C(=O)Nc4ccc(OC)cc4OC)C3)c21` (stereo not given), for which the survival was 65% (inactive).

Take `O=c1c2sc3ccccc3c2n(Cc2ccc(F)cc2)c(=O)n1Cc1ccccc1`: the survival was 137% (inactive). The same measure for `CCC(C(=O)Nc1cccc(Cl)c1C)n1nc(-c2ccc(C)cc2)ccc1=O` (stereo not given): 41% (active).

On to `COc1ccc(NC(=O)CCc2c(C)nc3cc(-c4cccc(F)c4)nn3c2C)cc1Cl`, for which the survival was 129% (inactive).

On to `COc1ccc(-c2c3c(=O)n(C)c(=O)n(C)c3c3n2-c2ccccc2NC3c2ccc(O)cc2O)cc1` (stereo not given), for which the survival is 0% (active). The same measure for `O=S(=O)(c1ccc(Br)cc1)c1nc(-c2ccco2)oc1SCc1ccccc1Cl`: 149% (inactive); for `Cc1ccc(NC(=O)C2CCCN2S(=O)(=O)c2ccc3c(c2)n(C)c(=O)c(=O)n3C)cc1C` (stereo not given): 115% (inactive); for `COc1ccc(-c2ccc(CCC(=O)O)n2CC(=O)Nc2cccc(C(F)(F)F)c2)cc1`: 54% (active). `Cc1noc(-c2ccc(-c3noc(-c4ccc(Cl)cc4)n3)cc2)n1`: the survival is 66% (inactive).

As for `CCOC(=O)Cc1ccc(NC(=O)N2CCC(CN3CCCCCC3)CC2)cc1`, the survival was 80% (inactive). The same measure for `COc1ccc(CNC(=O)c2ccc(-c3nc(CSc4ccccc4)c(C)o3)cc2)cc1OC`: 78% (inactive); for `CCc1cccc(Nc2c3c(nc4ncnn24)CCC3)c1`: 95% (inactive); for `CCc1ccc(NC(=O)CC2C(=O)N(c3ccc(Cl)cc3)C(=O)N2Cc2ccco2)cc1` (stereo not given): 91% (inactive). The same measure for `COc1cc(NS(=O)(=O)c2ccc(-c3cc(C)no3)cc2)cc(OC)c1`: 99% (inactive). As to `CC(C)(C)NC(=O)c1c(N)no[n+]1[O-]`, the survival is 92% (inactive).

With `O=C(O)Cn1nnnc1SCC(=O)Nc1ccc(F)cc1F`, the survival is 75% (inactive). The value for `C=CCN=C1SCC(=O)N1S(=O)(=O)c1ccc(C)cc1` was 60% (active); that for `CCc1ccccc1N(CC)C(=O)c1cc2c(s1)-c1ccccc1OC2` was -5% (active). Consider `Cc1cc(NC(=O)C(C)(C)Oc2ccc(Cl)cc2)cc(-c2nc3ncccc3o2)c1O`, for which the survival is 82% (inactive). The value for `CCCCOc1ccc(C2c3c(-c4ccccc4O)n[nH]c3C(=O)N2Cc2ccncc2)cc1OC` (stereo not given) was 61% (inactive); that for `Cc1cc(OCCn2c(C3CC(=O)N(Cc4ccc(F)cc4)C3)nc3ccccc32)ccc1Cl` (stereo not given) was 1% (active); that for `COc1ccccc1N1CCN(C(=O)c2cc3c(=O)n(Cc4cccs4)ccc3nc2C)CC1` was 74% (inactive). The value for `COc1ccc(S(=O)(=O)N2CCC(Oc3ccc(-n4cnnn4)cc3)CC2)cc1` was 90% (inactive). The value for `O=C(CSc1nc2c([nH]c3ccccc32)c(=O)n1-c1cccc(C(F)(F)F)c1)N1CCc2ccccc21` was 78% (inactive); that for `CCOCCOC(=O)c1ccc(NC(=O)/C=C/c2ccc(OC)c(OC)c2)cc1` was 137% (inactive); that for `O=C(O)CCSc1nc2ccccc2o1` was 87% (inactive).

For the molecule `O=C(NCc1cccs1)c1ccc2c(c1)sc1nc(-c3ccc(F)cc3)cn12`, the survival was 71% (inactive). Turning to `O=C(CSc1nc2c(oc3ccccc32)c(=O)n1Cc1ccco1)Nc1cccc(Cl)c1`, the survival was 62% (inactive). Consider `Cc1ccc(NC(=O)C2CCN(S(=O)(=O)c3cccs3)CC2)cc1`, for which the survival was 40% (active). With `Cc1ccc2nc(N3CCN(c4ccc(F)cc4)CC3)c3nnnn3c2c1`, the survival is 55% (inactive). For `CCOc1ccc(S(=O)(=O)c2cc3cccc(OCC)c3oc2=O)cc1`, the survival was 100% (inactive).

With `COc1ccc(NC(=O)c2cnn(-c3ccc(C)cc3)c2-n2cccc2)cc1Cl`, the survival is 69% (inactive). `COc1ccc(CCNC(=O)CSc2ncc3c(n2)-c2cc(Cl)ccc2N(Cc2ccccc2)S3(=O)=O)cc1OC`: the survival was 87% (inactive).

`COCCNC(=O)c1sc2ncccc2c1-n1c(C)ccc1C`: the survival is 98% (inactive). With `C=C(C)Cn1c(SCC(=O)c2ccc(Br)cc2)nc2sc3c(c2c1=O)CCCC3`, the survival is 50% (inactive). As for `O=C(CN1C(=O)C2(SCC(=O)N2c2ccccc2)c2ccccc21)NCCc1ccccc1` (stereo not given), the survival is 116% (inactive). The same measure for `CCCS(=O)(=O)c1ncc(Cl)c(C(=O)Nc2c(C(=O)c3ccccc3)oc3ccccc23)n1`: 102% (inactive); for `COc1ccc(CNC(=O)c2cc(-c3ccc(Cl)cc3)n[nH]2)cc1`: 78% (inactive); for `Cc1ccc(C(=O)Nc2nnc(S(=O)(=O)N(C)Cc3ccc(F)cc3)s2)cc1`: 60% (inactive). As for `O=C(COc1ccccc1Cl)Nc1ccc(Cl)c(-c2nc3ccccc3o2)c1`, the survival was 51% (inactive). Take `CCn1cc(C(=O)OCC(=O)Nc2cc(Cl)ccc2C)c(=O)c2ccc(C)nc21`: the survival was 74% (inactive). For the molecule `COc1ccccc1N1CCN(C(=O)CCn2cnc3onc(-c4ccc(F)cc4)c3c2=O)CC1`, the survival was 66% (inactive). Consider `CCOc1ccc(CNC(=O)CCc2c(C)nn(-c3ccc(N4CCOCC4)nn3)c2C)cc1`, for which the survival was 72% (inactive). On to `COc1ccc(-c2nc(CSCC(=O)NCc3ccccc3Cl)c(C)o2)cc1OC`, for which the survival is 46% (active). The same measure for `Cc1ccc(-c2nc3cc(Cl)ccc3o2)cc1NC(=O)c1cc([N+](=O)[O-])ccc1N1CCOCC1`: 57% (inactive). The value for `CC(C)COC(=O)/C(C#N)=C\c1ccc(-c2ccccc2Cl)o1` was 67% (inactive); that for `O=C(Cc1cccc([N+](=O)[O-])c1)NCc1nc2cccnc2n1Cc1ccc(F)cc1` was 118% (inactive). Regarding `Cc1nnc2c(Nc3cccc(O)c3)nc3ccccc3n12`, the survival was 68% (inactive). The value for `CCc1nc2ccccc2n1CC(C)C(=O)O` (stereo not given) was 96% (inactive); that for `O=C(NC(=O)c1ccccc1)Nc1ccc(-n2nc(C(F)(F)F)cc2C(F)(F)F)cc1` was 173% (inactive). As to `Cc1ccccc1Cn1nnc2c(=O)[nH]c(C3CCCN(C(=O)c4ccc(F)cc4)C3)nc21` (stereo not given), the survival is 114% (inactive). With `COc1ccc(NC(=O)CSc2nncn3c2cc2occc23)c(OC)c1`, the survival was 69% (inactive).

On to `Cc1csc2nc(COc3cccc(NC(=O)c4ccccc4F)c3)cc(=O)n12`, for which the survival was 123% (inactive). Regarding `CCc1cccc(C)c1NC(=O)Cn1cnc2c1c(=O)n(C)c(=O)n2C`, the survival was 74% (inactive). As to `Cc1cccc(-c2cc(NC(=O)COc3ccccc3F)n(-c3ccccc3)n2)c1`, the survival was 86% (inactive).
